{
  "source": "PubChem BioAssay (Tox21)",
  "note": "Where “and” joins values, the source holds several entries; their conditions need not be identical. Identical values can stand only once. Inconclusive results are not listed. Entries that show only a call come without a potency. More than one record can exist for a structure, and the calls need not agree. Calls of active or inactive are those of the source. Calls follow the shape of the dose curve; as a rule, active = well fitted cell-killing curve with a large enough effect in the repeat runs; inconclusive = weak or mixed curves, or effect the other way; inactive = flat fitted curve, though single readings scatter.",
  "data": [
    {"experiment": "Human pregnane X receptor (PXR) small molecule agonists, qHTS cell viability counter screen (AID 1346977); also: nearly all actives have a fitted effect of over 50% in size; also: potency is read from the fitted curve at half-maximal effect", "settings": "PXR-Luc HepG2 viability, CellTiter-Fluor, 24 h; series mostly up to 92.4 µM; activity change, negative = cytotoxicity: at the top concentration", "from_the_text": "U.S. Tox21 Program National Center for Advancing Translational Sciences [NCATS] NIH Chemical Genomics Center [NCGC] U.S. Environmental Protection Agency [EPA] National Institutes of Environmental Health Sciences [NIEHS] National Toxicology Program [NTP] U.S. Food and Drug Administration [FDA] Tox21 Assay Overview: The human pregnane X receptor (hPXR) regulates the expression of several drug metabolizing enzymes and induction of these proteins is a major mechanism for developing drug resistance in cancer. One such key enzyme catalyzing the drug metabolism is cytochrome P450 3A4 (CYP3A4). Changes in CYP3A4 expression affect drug metabolism, thereby reducing the therapeutic efficacy and altering toxicological response to a drug and which finally causes adverse drug interaction. To screen Tox21 libraries for compounds that activate hPXR-mediated CYP3A4 gene expression, PXR-Luc HepG2 cells were used. Also cytotoxicity of the compounds was tested in parallel by measuring the cell viability using CellTiter-Fluor assay system in the same wells.\nTox21 Assay Protocol Summary: PXR-Luc HepG2 cells were dispensed at 2,000 per well in 5uL of assay medium containing 5% charcoal-stripped FBS into white solid bottom 1536-well plates (Corning Life Sciences, Corning, NY) using a Multidrop Combi (Thermo Scientific, Waltham, MA) dispenser. The assay plates were incubated at 37 C and 5% CO2 for 5hr, and then 23nL of compounds dissolved in DMSO and positive control were transferred using a Pintool station (Wako, San Diego, CA). The assay plates were incubated at 37C and 5% CO2 for 24hr. For cytotoxicity read, after 23hr incubation at 37C, 1uL CellTiter-Fluor reagent (Promega Corporation, Madison, WI) was added to each well of the assay plates using Flying Reagent Dispenser (FRD, Aurora Discovery, San Diego, CA). After 1hr incubation at 37C and 5% CO2, the fluorescence signal was quantified using a ViewLux plate reader (PerkinElmer, Shelton, CT).", "values": [
      {"molecule": "CC(O)CCO", "note": "(stereo not given)", "Potency": "inactive"},
      {"molecule": "COc1ccc(C(CN(C)C)C2(O)CCCCC2)cc1", "note": "(stereo not given)", "Potency": "inactive"},
      {"molecule": "CCCCCc1cc(O)cc(O)c1", "activity change, negative = cytotoxicity": "-19.8% (inactive)"},
      {"molecule": "CC(C)=CC1C(C(=O)OCc2coc(Cc3ccccc3)c2)C1(C)C", "note": "(stereo not given)", "Potency": "inactive"},
      {"molecule": "CN(C)C(=O)Nc1ccc(Cl)cc1", "Potency": "inactive"},
      {"molecule": "Oc1cc(Cl)ccc1Cl", "Potency": "inactive"},
      {"molecule": "CCCCCCCCC(=O)NCc1ccc(O)c(OC)c1", "Potency": "inactive"},
      {"molecule": "N#CC(Br)Br", "Potency": "inactive"},
      {"molecule": "C=CCc1ccc2c(c1)OCO2", "Potency": "inactive"},
      {"molecule": "Nc1c(Cl)cc([N+](=O)[O-])cc1Cl", "activity change, negative = cytotoxicity": "-0.928% (inactive)"},
      {"molecule": "CCCCNC(=O)n1c(NC(=O)OC)nc2ccccc21", "Potency": "inactive"},
      {"molecule": "O=S(=O)(Oc1ccc(Cl)cc1)c1ccc(Cl)cc1", "Potency": "inactive"},
      {"molecule": "Oc1ccc(-c2ccccc2)cc1", "activity change, negative = cytotoxicity": "-11.2% (inactive)"},
      {"molecule": "O=C(Nc1ccc(Br)cc1)c1cc(Br)cc(Br)c1O", "Potency": "6.31 µM (active) and 8.63 µM (active) and 10.6 µM (active)"},
      {"molecule": "CCCCCCCCCCCOC(=O)c1ccccc1C(=O)OCCCCCCCCCCC", "Potency": "inactive"},
      {"molecule": "O=P(O)(O)CCCl", "Potency": "inactive"},
      {"molecule": "Cc1ccccc1[N+](=O)[O-]", "Potency": "inactive"},
      {"molecule": "C[C@]12CCC(=O)C(O)=C1CC[C@@H]1[C@@H]2CC[C@]2(C)C(=O)CC[C@@H]12", "Potency": "inactive"},
      {"molecule": "NNC(=S)NN", "activity change, negative = cytotoxicity": "0.957% (inactive)"},
      {"molecule": "CCc1cccc(CC)c1N(COC)C(=O)CCl", "Potency": "39.8 µM (active) and inactive"},
      {"molecule": "CCC(C)(c1ccc(O)cc1)c1ccc(O)cc1", "activity change, negative = cytotoxicity": "-24.9% (inactive)"},
      {"molecule": "COP(=S)(OC)Oc1cc(Cl)c(Cl)cc1Cl", "Potency": "inactive"},
      {"molecule": "N[C@@H](Cc1ccc(N(CCCl)CCCl)cc1)C(=O)O", "activity change, negative = cytotoxicity": "-19.5% [at 42.5 µM] (inactive)"},
      {"molecule": "CNC(=O)N(C)c1nnc(C(C)(C)C)s1", "Potency": "inactive"},
      {"molecule": "Cc1ccc(N)c(N)c1", "Potency": "inactive"},
      {"molecule": "Cc1cccc(N)c1N", "Potency": "inactive"},
      {"molecule": "C=C(C)C(=O)OCC1CO1", "note": "(stereo not given)", "Potency": "inactive"},
      {"molecule": "O=C1C=CC(=O)C=C1", "Potency": "inactive"},
      {"molecule": "C[C@]12CCC(=O)C[C@@H]1CC[C@@H]1[C@@H]2CC[C@]2(C)[C@@H](O)CC[C@@H]12", "Potency": "inactive"},
      {"molecule": "CCN(CC)N=O", "Potency": "inactive"},
      {"molecule": "O=c1oc2ccccc2c(O)c1C(CC(O)c1ccc(-c2ccc(Br)cc2)cc1)c1ccccc1", "note": "(stereo not given)", "Potency": "inactive"},
      {"molecule": "O=C(CCl)c1ccccc1", "Potency": "inactive"},
      {"molecule": "C1=Cc2cccc3cccc1c23", "Potency": "inactive"},
      {"molecule": "CCC(CC)Nc1c([N+](=O)[O-])cc(C)c(C)c1[N+](=O)[O-]", "Potency": "inactive"},
      {"molecule": "NNC(N)=S", "Potency": "inactive and 30.6 µM (active)"},
      {"molecule": "CC1(C)C(C=C(Cl)Cl)C1C(=O)OC(C#N)c1cccc(Oc2ccccc2)c1", "note": "(stereo not given)", "Potency": "inactive"},
      {"molecule": "CC(C)(C)c1ccccc1O", "Potency": "inactive"},
      {"molecule": "CCOC(=O)C(C)OC(=O)c1cc(Oc2ccc(C(F)(F)F)cc2Cl)ccc1[N+](=O)[O-]", "note": "(stereo not given)", "activity change, negative = cytotoxicity": "3.24% (inactive)"},
      {"molecule": "C#C[C@]1(O)CC[C@H]2[C@@H]3CCC4=CC(=O)CC[C@]4(C)[C@H]3CC[C@@]21C", "Potency": "inactive"},
      {"molecule": "O=C(NC(=O)c1c(F)cccc1F)Nc1ccc(Cl)cc1", "Potency": "inactive"}
    ]}
  ]
}
